# Assay outcomes as filed in PubChem.
# Pf growth 48h = Primary qHTS for delayed death inhibitors of the malarial parasite plastid, 48 hour incubation; 5.9% of 310,000 active; P. falciparum luciferase growth in erythrocytes, 48 h; Potency, µM (doses to about 28.7 µM), for the others: at the highest dose activity change, negative = inhibition, hits mostly inhibitors; note: potency is the fitted concentration of half-maximal effect; % is set by controls: 0 for no effect and ±100 for the full control effect
#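 First compound was added to culture medium, then infected red cells at 0.1% parasitemia and 2% hematocrit (final). After incubation at 37 C under 5% CO2, luciferase detection reagent was dispensed and light output recorded.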
# CHX counter = Cycloheximide Counterscreen for Small Molecule Inhibitors of Shiga Toxin; cell reporter, cycloheximide protein synthesis inhibition counterscreen; max response, %; 12% of 300,000 active; in the data active = max response mostly above about 13%, no sharp cut-off; inactive = mostly below about 14%; note: read at 38.3 µM for the half of the compounds with a filed dose; 0% is about no effect
# Shiga toxin inh = A qHTS for Small Molecule Inhibitors of Shiga Toxin; Vero cells, Shiga toxin protein synthesis inhibition reporter; inhibition, % at 38.7 µM; 9.2% of 290,000 active; AID 2315, 2010; in the data active = inhibition mostly above about 28%, no sharp cut-off; inactive = mostly below about 43%; note: 0% is about no effect
# Pf growth 96h = Primary qHTS for delayed death inhibitors of the malarial parasite plastid, 96 hour incubation. P. falciparum luciferase reporter growth, 96 h. Potency, µM (doses to about 28.7 µM), without a hit: at the top dose activity change, negative = inhibition, actives largely listed as inhibitors. 6.9% of 320,000 active. AID 504834, 2011; note: potency is the fitted concentration of half-maximal effect; % is set by controls: 0 for no effect and ±100 for the full control effect
#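 Erythrocytes infected with luciferase-expressing P. falciparum were dispensed at 2% hematocrit and 0.05% parasitemia (final), then incubated with compounds 96 hours at 37 C in 5% CO2. Luminescence after detection reagent addition reported growth.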
# The depositor's hits bear a star; ? = inconclusive; . = no result shown. Only some compounds are listed: those with a hit (about 21% of all), similar ones and a draw of the others. Unless noted, calls come from the whole dose curve; as a rule, active = well fitted inhibition curve with a large enough effect; inconclusive = small, poorly fitted or top-dose-only effect, or another doubt; inactive = no such curve, though single readings can be large or run the other way.
SMILES,Pf growth 48h,CHX counter,Shiga toxin inh,Pf growth 96h
Cc1cc(C(=O)COC(=O)c2ccccc2O)c(C)n1CC1CCCO1 (stereo unspecified),-4%,.,.,0%
CO/N=C/NC(=O)C1=NOC(CNc2ncc(C(F)(F)F)cc2Cl)C1 (stereo unspecified),7%,1,-10,4%
O=C(CSc1nnc(NC(=O)c2ccc(F)cc2)s1)NCc1ccco1,-18%,29*,45*,196%
CCOP(=O)(OCC)c1nc(-c2ccc(OC)cc2)oc1N1CCOCC1,-11%,-5,4,-3%
CCn1c(C)c(C(C)=O)c(N2CCC(C(N)=O)CC2)nc1=S,12%,-3,0,-4%
COc1cc(NC(=O)c2cc(S(=O)(=O)N3CCc4ccccc43)cn2C)cc(OC)c1OC,12µM*,9,-3,2%
O=C(Nc1ccc(Nc2ccccc2)cc1)c1ccc(Br)cc1,-9%,-4,-7,18%
O=C(c1cccc(OCc2ccccc2)c1)N1CCOCC1,52%,13*,41,?
CCN(CC)c1ccc(NC(=O)C2CCCN(S(=O)(=O)c3cccnc3)C2)c(C)c1 (stereo unspecified),.,21,12,9.3µM*
O=C(C1CCCCC1)N(CCN1CCCC1)c1nc2ccccc2s1,47%,32*,40,-5%
CC(C)OP(=O)(OC(C)C)C(Nc1ccccc1)c1ccc2c(c1)OCO2 (stereo unspecified),-16%,-8,-12,?
CCN1CCN(c2ncnc3sc4c(c23)CCC(C)C4)CC1 (stereo unspecified),?,1,-8,-2%
CC(C)CCNC(=O)C1CCN(S(=O)(=O)c2ccc3c(c2)CC(C)N3C(=O)C2CCC2)CC1 (stereo unspecified),15µM*,-2,-4,?
CCCC[C@@H]1CNCCN1CC1(c2ccccc2)CC1,?,.,.,73%
Cc1c(C)n(CC(O)CNc2ccccc2)c2ccccc12 (stereo unspecified),?,-3,-28,?
COc1ccccc1NS(=O)(=O)c1ccc(NN=C2CCCC2)c([N+](=O)[O-])c1,-29%,-1,-14,12µM*
CCOc1ccccc1N(C)C(=O)c1ccc2c(=O)n3c(nc2c1)CCCCC3,?,-4,-3,1.5µM*
COc1ccc(Cl)cc1NS(=O)(=O)c1cccc(C(=O)NCC2(N(C)C)CCCCC2)c1,?,3,-12,15µM*
COc1cccc(-c2nc(CS(=O)(=O)CC(=O)NCCN3CCOCC3)c(C)o2)c1,53%,10,-10,?
COc1ccc(NC(=O)N2CCCC(c3nc(-c4ccc(C(C)C)cc4)no3)C2)cc1 (stereo unspecified),37%,32*,21,8.3µM*
O=C(Nc1nc(-c2ccccn2)cs1)c1cc(S(=O)(=O)N2CCOCC2)ccc1F,10µM*,.,.,10µM*
C=CC[n+]1c(-c2ccc(Cl)cc2Cl)csc1Nc1c(C)n(C)n(-c2ccccc2)c1=O,?,1,-13,?
COc1ccc(CNC(=S)Nc2cccc(F)c2)cc1,-25%,12*,28*,0%
O=C(O)CC(C(=O)Nc1ccc(F)cc1)C1CCCO1 (stereo unspecified),4%,-2,-2,27%
CC1=CC(C)(C)N(S(=O)(=O)c2ccc(F)cc2)c2ccccc21,?,-2,-13,.
SMILES,Pf growth 48h,CHX counter,Shiga toxin inh,Pf growth 96h
CCn1c2ccccc2c2nc3cc(C(=O)O)ccc3nc21,26%,35*,126*,-7%
COc1ccc(-c2c(C)nn(-c3ccccc3)c2N)cc1OC,-20%,-2,15,-13%
COc1cc(OC)cc(OC(=O)C2CCN(S(=O)(=O)c3ccc(OC)c(OC)c3)CC2)c1,2%,.,.,58%
COc1ccc(NC(=O)C2CCN(S(=O)(=O)c3c(C)noc3/C=C/c3cccs3)CC2)cc1Cl,.,11,14,.
O=C(Oc1c(Cl)cc(Cl)c2cccnc12)N1CCCCC1,-12%,16,13,5.2µM*
CCCC[n+]1c(-c2ccc(Cl)cc2Cl)csc1Nc1ccccc1,3.7µM*,18,24,1.7µM*
CCN(CC(=O)Nc1c(F)cccc1F)C(=O)c1cc(-c2cccs2)nn1-c1ccccc1,?,.,.,-11%
CN(C)c1ccc(N2C(=NC(=O)CCC3CCCC3)SC3CS(=O)(=O)CC32)cc1 (stereo unspecified),?,-4,-7,-22%
CCOc1ccc(CNS(=O)(=O)c2c(C)nc3sccn3c2=O)cc1OC,3%,-2,-5,-16%
O=C(Nc1nnc(C(F)(F)F)s1)c1c(F)cccc1F,?,11,-4,2%
